The source of these data is paper PMC12136788.

Residue numbers refer to the chain shown, from its start. Over roughly 24,000 sequences, “enrichment r” has its median near 0.99; the highest 2% begin near 3.7. This is one part of a sample in which the highest values are shown more often than they occur.

First the molecules themselves.
T1: UNK ZnF1-3 (human, UniProt Q9C0B0 31-174)
T1 sequence: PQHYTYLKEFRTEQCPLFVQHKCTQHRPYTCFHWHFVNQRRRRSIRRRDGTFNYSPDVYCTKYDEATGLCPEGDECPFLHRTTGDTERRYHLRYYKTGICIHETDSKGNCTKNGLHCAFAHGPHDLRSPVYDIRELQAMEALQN

B1: chr8:114060920:114060921:+_ENSMUSG00000033545_ENSMUST00000095176|mus_mus|FALSE|FALSE (ssRNA)
RNA: GGGAGUUCUACAGUCCGACGAUCCGGGUGGAGGUCUGGGCGAACAUAAAGGCGGAGGGUUGGGGUUGGGGAGAGUCACAAAAGAGCCCCGAGGGGAGAAAAAUGAAAAAAGGUGAGGGGGGGAAUCCUCAAAAAAAAUCCGCGCAACAGAGGAUUGAGCAUCA
B2: chr8:114060920:114060921:+_ENSMUSG00000033545_ENSMUST00000095176|mus_hu|FALSE|FALSE (ssRNA)
RNA: GGGAGUUCUACAGUCCGACGAUCCCACUUCUCAGCAGCAGGGGGAGGGCUGGGCGAGCAUAAAGGGGGAGGGAGUCAAAAAGGAGACCCGGAGGGAGAAAAGGAAAAAAAGCAAAAGGAAAAAAGGAAAAAACCCGCGGGGCGCAACAGAGGAUUGAGCAUCA
B3: chr11:87793471:87793472:-_ENSMUSG00000020483_ENSMUST00000020775|mus_mus|mus_mus_mus_hu_False|68_108 (ssRNA)
RNA: GGGAGUUCUACAGUCCGACGAUCUGGGGGCUGGGGAAAAAGAAUAAGCUGGAUCCCCCACCCCCCCACAGUGUCAACCCUACACGAGAGUUUUGAAGGCGACUCAUGAAAAUCAGCAGCUCAAACGGCAAUGACCACCCCACCCAACAGAGGAUUGAGCAUCA
B4: chr17:45760540:45760541:+_ENSG00000108424_ENST00000290158|hu_hu|motif|central (ssRNA)
RNA: GGGAGUUCUACAGUCCGACGAUCUUUCCCUAGAGUAAAAAAAACAAAAAACAAAACCAAAAAAAAAAAACAAAACAAAACCGGAAGAGCGUCUUUCCUCUGUGUGUGUGUUUUUUUUUUUUUUUUUUUUUUUUUUUUUACAUCCAACAGAGGAUUGAGCAUCA
B5: chr3:41267201:41267202:+_ENSG00000168036_ENST00000349496|hu_mus|motif|central (ssRNA)
RNA: GGGAGUUCUACAGUCCGACGAUCCAAGAAUUUCACGUUUGUUUUGUUGAGCAAAGCAACCAUUUUCUGCAGUCCACCAGCGGGGCGCACUGCCAUUUUAGCUCCUUCCUGAUGGAGCAGGAGAUUAUGCAGUGUCGUGAUGGCCAACAGAGGAUUGAGCAUCA
B6: chr17:15081082:15081083:+_ENSMUSG00000050088_ENSMUST00000052691|mus_mus|FALSE|FALSE (ssRNA)
RNA: GGGAGUUCUACAGUCCGACGAUCUGCUCCAGCAUAUUCAAGGGAUCAGAAGAGAAUUUCAAGCACCAGUUUCAAAAUGCUAAUCAAUAUCGUCCAGAGAACUGAUUCCUCCUCUUGGGCUGCCUCUUCUGGAGCGUAAGCCUGCAACAGAGGAUUGAGCAUCA
B7: chr3:100438856:100438857:+_ENSG00000114354_ENST00000490574|hu_hu|motif|central (ssRNA)
RNA: GGGAGUUCUACAGUCCGACGAUCAACAAAUAAUGUCAGUUUCAGUAUCCUACUGCACUGAAUUGCAAAGGAAAGGUCAGAACGGUCAAAAAUUGUUAUAAGAUCUCCAUCUUCAUCUUUAUACUUUAUUGUUACUUCAUCAUUCAACAGAGGAUUGAGCAUCA
B8: 110847190_110847310_5644_3pUTR_ENSMUSG00000021700_ENSMUST00000167824|mouse|control|control (ssRNA)
RNA: GGGAGUUCUACAGUCCGACGAUCUAGUUGCUGAGGGGAACUGAAGAAUGAGGCAAUGCUGUUCUGUGGGGAUAGUGCUUUUAGAAUAUCCUUAAUCAUUUUUUUUUAAAAAACAUGUGGCAGUAUAAAAGGACUACACAAUGACAACAGAGGAUUGAGCAUCA
B9: chr2:203071915:203071916:-_ENSG00000116030_ENST00000392246|hu_mus|motif|central (ssRNA)
RNA: GGGAGUUCUACAGUCCGACGAUCCUAAGAGAUGGAGUGCCAGUAUUCAAUUUUCAUUUUGAACACCACAUUACAAAAGAACGGUUUUUAAAAAUAAAAAAGGAUUGAGGGAAAGGAAAAAUAAAAAAUAAAAAGAAUUAUCUACAACAGAGGAUUGAGCAUCA
B10: chr2:55200753:55200754:-_ENSG00000115310_ENST00000317610|hu_mus|FALSE|FALSE (ssRNA)
RNA: GGGAGUUCUACAGUCCGACGAUCUUGGAUUUUGGCCAUGGCAUCCUUAACGCUCUUGUUUGCAAGUCCUAGAUAAUGAUCUAUCUGCGCCUGAUGCCGUUCAUAUAUAACAGGAAUACUGAAGAGUGAGAUCAGAGCUAAAAUCAACAGAGGAUUGAGCAUCA
B11: chr13:113752066:113752067:+_ENSG00000126217_ENST00000375604|hu_mus|FALSE|FALSE (ssRNA)
RNA: GGGAGUUCUACAGUCCGACGAUCAGGGGAAGUGGGGCCUGCCCUGACGUGGAGAGGCAGCCAGUGCCUGAGUUGCUGAGGAUGACUGACAGCAUGGAGUUAUACAUUUUCUUUAAAAAUAAUAAAAAUAUCCUAAUUUAAUGACAACAGAGGAUUGAGCAUCA
B12: chr2:203071915:203071916:-_ENSG00000116030_ENST00000392246|hu_mus|FALSE|FALSE (ssRNA)
RNA: B9 RNA with G82U, G83A
B13: chr6:31461392:31461393:+_ENSMUSG00000025609_ENSMUST00000026699|mus_mus|motif|central (ssRNA)
RNA: GGGAGUUCUACAGUCCGACGAUCACCUGACGGACACUAGAGGCUUUGGAUAACCAUGUCAUUUCAACAGUAAGACAAACGGUAGAGACAACCCCCACAGUCAAAAACCACAUAUAAAAAUUAGAAUUUGCUUAAUACAGAAAACAACAGAGGAUUGAGCAUCA
B14: chr16:36085169:36085170:+_ENSMUSG00000075229_ENSMUST00000164916|mus_mus|FALSE|FALSE (ssRNA)
RNA: GGGAGUUCUACAGUCCGACGAUCCUUUAAUAACGUUAAGUCAUCCAGGUUCUUUUCUCUCUCUUCUCGGAGACUUUUUACUACUGCUGAGGUCUGGGCUAUACAGUUCUUUAUAACUCUGUCCCUACUGACAUGAGCUGCCAUCAACAGAGGAUUGAGCAUCA
B15: chr11:51935959:51935960:+_ENSMUSG00000020349_ENSMUST00000020608|mus_hu|FALSE|FALSE (ssRNA)
RNA: GGGAGUUCUACAGUCCGACGAUCGGUUCUGACAAUAACAAAGAACAACAUGGGGCUGAGAUUUGAGUAGGGAAUAAACUGAGUGCAGACAAAUCAUAUAAUUAAAUUAAACGGUAUCCCUGAAAAUAAAAAGAACAAUUUCAACAACAGAGGAUUGAGCAUCA
B16: chr8:96496865:96496866:-_ENSMUSG00000031751_ENSMUST00000053766|mus_hu|motif|central (ssRNA)
RNA: GGGAGUUCUACAGUCCGACGAUCGCAGUCCAGUCAACACCAGAAGAGAUCAUACCUACAGUUAAAAUUUGCAGUGUUUCGGAGGGGAAGAGAAAUGUCACAUAGAAAGUAUUACAAAGAAGGAUUAAAUUUAUCAGCUGUCCACAACAGAGGAUUGAGCAUCA

The test concerns the target T1, UNK ZnF1-3. The experiment in a line: nsRBNS (natural sequence RNA bind-n-seq); RBNS binding buffer (assumed for nsRBNS): 25 mM Tris pH 7.5, 150 mM KCl, 3 mM MgCl2, 0.01% Triton X-100, 500 ug/ml BSA, 20 U/ml SUPERase-In, 4 C; UNK is unkempt and MSI1 is Musashi-1; names of the RNAs are library labels; protein concentration not given here; high values mean tight binding.
As to B1, the binding signal was 4.66 enrichment R.

Molecule B2 showed a binding signal of 5.92 enrichment R.

Molecule B3 had a binding signal of 1.65 enrichment R.

As for B4, the binding signal was 3.38 enrichment R.

Molecule B5 yielded a binding signal of 0.539 enrichment R.

In the case of B6, the binding signal was found to be 1.42 enrichment R.

As to B7, the binding signal was determined as 0.76 enrichment R.

B8 registered a binding signal of 1.67 enrichment R.

Consider B9, for which the binding signal was determined as 10.9 enrichment R.

B10 showed a binding signal of 1.23 enrichment R.

For the molecule B11, the binding signal worked out at 3.79 enrichment R.

In the case of B12, the binding signal was 10.6 enrichment R.

Take B13: the binding signal was 3.37 enrichment R.

In turn, B14 had a binding signal of 0.477 enrichment R.

The molecule B15 came in with a binding signal of 3.8 enrichment R.

In turn, B16 returned a binding signal of 3.52 enrichment R.
